PubChem BioAssay AID624417 (National Center for Advancing Translational Sciences (NCATS), 2012)
About 6,400 (1.6%) of roughly 410,000 compounds were called active. Roughly 20% stayed inconclusive and do not appear here. Calls come from the whole dose curve; as a rule, active = well fitted inhibition curve with a large enough effect; inconclusive = small, poorly fitted or top-dose-only effect; inactive = no such curve, though single readings can be large or run the other way. This excerpt belongs to a sample that is enriched for actives.

The compounds below were run against Glucagon-like peptide 1 receptor (Homo sapiens) (UniProt P43220) (assay: qHTS of GLP-1 Receptor Inverse Agonists (Inhibition Mode)). Conditions: HEK293 GLP-1R CRE-luciferase, luminescence, 24 h, GLP-1R form is constitutively active; series mostly up to 38.3 µM; activity change, negative = inhibition: at the top concentration.
Sequence of Glucagon-like peptide 1 receptor (Homo sapiens) (P43220 whole entry, looked up): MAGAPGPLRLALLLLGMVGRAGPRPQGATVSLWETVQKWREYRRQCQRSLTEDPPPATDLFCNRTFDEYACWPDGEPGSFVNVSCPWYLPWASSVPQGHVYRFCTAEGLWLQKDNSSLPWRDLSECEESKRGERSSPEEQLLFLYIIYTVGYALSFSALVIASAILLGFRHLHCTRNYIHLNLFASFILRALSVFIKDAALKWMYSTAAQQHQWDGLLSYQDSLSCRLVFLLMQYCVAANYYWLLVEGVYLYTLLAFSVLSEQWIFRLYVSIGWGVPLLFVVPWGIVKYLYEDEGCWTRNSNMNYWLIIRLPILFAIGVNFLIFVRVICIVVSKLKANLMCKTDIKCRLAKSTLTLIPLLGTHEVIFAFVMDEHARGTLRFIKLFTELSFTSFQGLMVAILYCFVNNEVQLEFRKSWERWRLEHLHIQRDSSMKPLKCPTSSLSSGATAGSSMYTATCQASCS
Summary of the method: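 Seeding at 200 cells/uL, 12 h culture, 24 hr compound treatment, then luciferase reagent and a luminescence read; cells are HEK293 stably expressing a constitutively active GLP-1R plus cAMP-responsive luciferase.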
% is set by controls: 0 for no effect and ±100 for the full control effect; potency is the fitted concentration of half-maximal effect.
Note: nearly all actives have a fitted effect of over 55% in size.

Activity change, negative = inhibition, inactive:
O=C(Nc1cccc2ccccc12)N1CCN(Cc2ccc3c(c2)OCO3)CC1 -8.77%
CCOc1ccc2[nH]c(=O)c(CN(CCCO)S(=O)(=O)c3ccc(F)cc3)cc2c1 -22.2%
CCC(C(=O)Nc1c(C)cccc1C)n1c(-c2cc(C)cs2)nc2ccccc21 (centres undefined) -9.76%
O=C(Nc1ccc(Cl)cc1)c1csc([C@@H]2O[C@H](CO)[C@H](O)[C@H](O)[C@H]2O)n1 14.7%
CC1CN(C(=O)c2cccc(NS(=O)(=O)c3ccc(Br)cc3)c2)CC(C)O1 (centres undefined) -2.73%
C=CCOc1ccccc1CNn1c(C)n[nH]c1=S -10.3%
CCCOc1cccc(C(=O)NCCCNC(=O)c2cccnc2)c1 20.7%
O=C(NCCC1CCCCN1S(=O)(=O)c1ccc(F)cc1)C(=O)NC1CC1 (centres undefined) -11.8%
O=C(COc1ccc(S(=O)(=O)N2CCCC2)cc1[N+](=O)[O-])N1CCCCC1 14.7%
CO[C@@H]1CN(C)C(=O)c2cc(NC(=O)Nc3cc(F)ccc3F)ccc2OC[C@H](C)N(C(=O)c2ccccn2)C[C@@H]1C 12.7%
CC1(C(=O)Nc2ccc3c(c2)OCCO3)CCN1C(=O)Cc1cc(F)ccc1F (centres undefined) 18.6%
CC(=O)Nc1ccc(OCC(O)CN2CCN(c3ccccc3Cl)CC2)cc1 (centres undefined) -43.5%
O=[N+]([O-])c1ccc(N2CCN(S(=O)(=O)c3ccccc3)CC2)cc1N1CCc2ccccc2C1 58%
CC(=O)NCCNC(=O)c1cc(-c2cccc3ccccc23)nc2ccccc12 14%
CCCCn1nnnc1C(c1ccccc1)N1CCN(c2ccccc2OC)CC1 (centres undefined) -26.8%
NNC(=O)c1ccc(Cl)cc1Cl 5.99%
CCc1nc2c(OCc3ccc(F)c(F)c3)cccn2c1N(C)C(=O)c1ccco1 -6.92%
CCCNC(=O)c1cc(C2CCCCN2S(=O)(=O)c2ccc(C#N)cc2)on1 (centres undefined) 10.6%
Cc1cccc(CN2CCN(C3CN(Cc4cn(Cc5ccccc5F)nn4)S(=O)(=O)C3)CC2)c1 (centres undefined) -2.68%
Cc1nc(Nc2ccccc2F)c2nnn(Cc3ccccc3Cl)c2n1 28.2%
CC(C)C[C@@H]1COc2cc(N3CCC[C@@H]3CO)ccc2S(=O)(=O)N1 26.8%
Cc1ccccc1NC(=O)Cc1nc(COC(=O)CNC(=O)c2ccc(Cl)cc2Cl)cs1 4.36%
Cc1cccc(NS(=O)(=O)c2ccc(C)c(C(=O)NCc3cccnc3)c2)c1 -16.4%
O=C1CCC(C(=O)OCC(=O)Nc2ccc(OC(F)F)cc2)=NN1 0.906%
COc1ccc(Sc2ccc(NC(=O)c3cccc(Cl)c3)cc2C#N)cc1 -0.552%
COCCNc1ncnc2c1ncn2[C@H]1CN(CCN2CCOCC2)C[C@@H](CO)O1 17.3%
CC(C)(O)C1=C[N+](=O)CC=C1 4.83%
COc1ccc(C(CNC(=O)COc2ccccc2OC)N2CCCCC2)cc1 (centres undefined) -9.18%
Cc1ccc(F)c(S(=O)(=O)NC(=O)C2(C)CCN2C(=O)c2ccco2)c1 (centres undefined) 24.1%
Cc1cccc(C)c1-n1nnnc1C(CCc1ccccc1)N1CCN(C/C=C/c2ccccc2)CC1 (centres undefined) 18.7%
O=S(=O)(c1ccc2nc(N3CCN(c4cccc(Cl)c4)CC3)ccc2c1)N1CCCCC1 3.79%
CCC1OC(C2CC2)CC2=C1C(=O)OC(C)(C)O2 (centres undefined) 14.6%
O=C(NCc1ccncc1)NC12CC3CC(CC(C3)C1)C2 -8.91%
O=C(Nc1cc(F)ccc1F)c1ccc2c(=O)n3c(nc2c1)CCC3 8.76%
O=C(COC(=O)c1cccc(Cl)c1Cl)NC1CCCCCC1 -2.12%
CCN(CC)CCCNC(=O)c1ccc2c(=O)n(Cc3ccc4c(c3)OCO4)c(=S)[nH]c2c1 -18.1% [at 7.66 µM]
C/C(=N\NC(=O)C(N)=O)c1ccc2c(c1)OCCO2 8.58%
O=[N+]([O-])c1ccc(N2CCN(CC(O)COc3ccccc3)CC2)cc1 (centres undefined) -33.7%
CCn1nc(C)cc1C(=O)N1CCCC(C(=O)c2cccc(OC)c2)C1 (centres undefined) 32.6%
Cc1ccc(S(=O)(=O)CC(=O)NC(C)c2ccccc2)cc1 (centres undefined) -15.5%
CC(=O)c1ccc(Nc2nc(C(N)c3ccccc3Cl)cs2)cc1 (centres undefined) -8.94%
Cc1nn(Cc2ccccc2)c(C)c1CNC(=O)c1ccc(F)c(S(=O)(=O)N2CCOCC2)c1 -18.7%
CCCCCn1nnnc1C1c2ccccc2C(=O)N1Cc1ccco1 (centres undefined) 15.6%
C[C@H]1CN(c2ccc(Br)cc2)C(=O)[C@@H]1CC(=O)Nc1ccc(Br)cc1 -6.77%
Cc1cc(Br)cn2c(Cc3ccccc3C(F)(F)F)c(-c3ccc(Cl)cc3)nc12 -21.1%
CCC(C(=O)NC(C)(C)C)n1c(-c2ccccc2)nc2ccccc21 (centres undefined) -19%
CC(=O)c1cccc(Nc2ccc3cc(S(=O)(=O)N4CCC(C)CC4)ccc3n2)c1 -17.5%
OCc1ccc(OCCCOc2cccc3cccnc23)cc1 25.8%
COc1ccc(S(=O)(=O)NC(=O)C2(C)CCN2C(=O)c2ccccc2CCc2ccccc2)cc1 (centres undefined) -12.1%
CC1CCN(Cc2nc(-c3ccc(Cl)cc3)no2)CC1 -29.5%
Cc1cc2nc(NC(=O)c3ccc(S(=O)(=O)N4CCOCC4)cc3)sc2cc1C 2.57%
Cc1ccc(OCC(O)CN2CCN(CC(O)COc3ccc(C)cc3Cl)CC2)c(Cl)c1 (centres undefined) 3.12%
Cc1ccccc1S(=O)(=O)NC(=O)C1(C)CCN1C(=O)C1(c2ccccc2)CCCC1 (centres undefined) -25.9%
COn1c(-c2ccc(Cl)cc2Cl)nc2ncccc21 3.04%
Cc1cc(C)cc(C(=O)NCCN2CCOCC2)c1 4.45%
Cc1cc2oc(C(=O)N(Cc3ccc(Cl)cc3)Cc3ccco3)c(C)c2cc1Cl 6.07%
Cc1cc(=O)c2ccc(NC(=O)c3ccccc3)cc2[nH]1 21.1%
Cc1nc(NC(=O)c2ccc3c(c2)OCCO3)ccc1Br -8.07%
COCCNc1nc(Nc2ccccc2Cl)c2sc(-c3ccccc3)cc2n1 1.32%
Cc1ccc(NC(=O)[C@H](Cc2ccccc2)NC(=O)CC[C@H]2O[C@@H](n3ccc(=O)[nH]c3=O)[C@H](O)[C@@H]2O)cc1C 24.1%
O=C(NCc1ccccc1)C(c1ccc(F)cc1)N1CCN(C(=O)C2CCCO2)CC1 (centres undefined) 14.2%
CC(NC(=O)CN1CCN(Cc2ccc(Cl)cc2)C1=O)c1ccc2c(c1)OCCO2 (centres undefined) -23.5%
O=C(C[C@H]1C[C@H]2c3cc(NS(=O)(=O)c4ccc(F)cc4)ccc3O[C@H]2[C@H](CO)O1)NCc1cc(F)ccc1F -2.89%
CC(=O)Nc1cncc(-c2ccccc2CO)n1 7.46%
O=NN(CCCl)C(=O)NCCc1cccc[n+]1[O-] 13.9%
Cc1nc(C(F)(F)F)ccc1C(=O)N1CCC1(C)C(=O)NS(=O)(=O)c1ccccc1 (centres undefined) 12.5%
Oc1c(Br)cccc1/C=N/Nc1c(F)c(F)c(F)c(F)c1F -25.4%
CC1(C(=O)Nc2cccc3cccnc23)CCN1C(=O)CCC1CCCC1 (centres undefined) -3.58%
CCN(Cc1cc2cc(C)ccc2[nH]c1=O)S(=O)(=O)c1ccccc1 0%
CN(C)CCN(C(=O)CN1C(=O)c2ccccc2C1=O)c1nc2cc3c(cc2s1)OCCO3 -21.6%
O=C(Cc1cccs1)N/N=C/c1ccc(OCc2ccccc2)cc1 -1.37%
CC1(C)NC(=O)N(CC(=O)Nc2ccc(-c3ccccc3)cc2)C1=O 0.129%
CCCS(=O)(=O)NC(=O)C1(C)CCN(C(=O)c2sccc2C)C1 (centres undefined) 9.36%
Cc1cc(C)c(NC(=O)C[N+](C)(C)CC(O)COc2cccc3ccccc23)c(C)c1 (centres undefined) -10.9%
CCN(CC)C(=O)C(C)N1c2cccc3cccc(c23)S1(=O)=O (centres undefined) -23.4%
Cc1ccc(-c2nc3c(C)cc(Br)cn3c2Cc2ccccc2)cc1 -18.4%
Cc1c(C(=O)NCc2ccc(C#N)cc2)sc(=O)n1Cc1ccc(C(=O)N(C)C)cc1 10.9%
CCCc1nc(NCc2ccc3c(c2)OCO3)c2nnn(Cc3ccccc3Cl)c2n1 -31.5%
O=C(c1cc(C2CCCCN2S(=O)(=O)c2ccccc2)on1)N1CCOCC1 (centres undefined) 24.4%
O=C(NCc1nnnn1-c1ccc(Cl)cc1)c1ccc2c(c1)OCO2 -3.95%

Potency, inactive:
COc1ccc(N2CCC(N3CCN(C)C(CCO)C3)CC2)cc1 (centres undefined)
S=C(Nc1ccc(Cl)cc1Cl)N1CCCC1

Potency, active:
CCCCN(Cc1ccccc1)C(=O)C1CCN(Cc2sccc2C)CC1 7.08 µM
COc1cccc(NC(=O)CN(C)C(=O)/C=C/c2cn(-c3ccccc3)nc2-c2cccs2)c1 7.94 µM
COc1ccccc1NC(=O)CSc1nnc(-c2ccoc2C)n1CCc1ccccc1 7.94 µM
Cc1ccc(-n2c(C)cc(C(=O)CSc3nnc4ccccn34)c2C)cc1 8.91 µM
Cc1cccc(C(=O)N2c3nc(-c4ccco4)nn3C3(CCCCC3)[C@@H]3CCCC[C@@H]32)c1 11.2 µM
Cc1c(Br)cc(C(=O)N2CCCCCC2)c(C)c1C 10 µM
O=[N+]([O-])c1cc(Br)c(O)c(/C=N/Nc2nc3ccccc3s2)c1 4.47 µM
CCN(CC(=O)Nc1cc(Cl)ccc1C)C(=O)CSCc1ccc(C)cc1 10 µM
Cc1ccc(S(=O)(=O)N(Cc2nc(-c3ccc(Cl)cc3)no2)C2CCCCC2)cc1 10 µM
COc1ccc(Cl)cc1NC(=O)CN(C)C(=O)c1cc2ccccc2cc1OC 10 µM
CCC1=Nc2cc(C(=O)NCC(C)c3ccccc3)ccc2Sc2ccc(C)cc21 (centres undefined) 5.01 µM
CN(C)CCCNC(=S)N1CCN(c2nc(-c3ccccc3)cs2)CC1 3.98 µM
CCN(CC(=O)Nc1cc(Cl)ccc1C)C(=O)CSCc1ccccc1 12.6 µM
CCC(c1nc2ccccc2[nH]1)n1c(=O)c(-c2cccs2)nc2ccccc21 (centres undefined) 10 µM
COc1cc(C(=O)NC2CCN(Cc3ccccc3)CC2)cc(Cl)c1OC(C)C 10 µM
CCCn1c(C)cc(C(=O)COC(=O)c2c(C)nn(-c3ccccc3)c2C)c1C 10 µM
O=C(NCc1ccccc1)c1ccc(S(=O)(=O)Nc2cccc(C(F)(F)F)c2)cc1 10 µM
Cc1ccccc1-c1nc(CS(=O)(=O)CC(=O)NC(C)c2ccccc2)c(C)o1 (centres undefined) 4.47 µM
CCN(CC)C(=O)C1=C(C)N(Cc2ccc(C(C)(C)C)cc2)C(=O)C(CC(=O)NCc2cccc3ccccc23)C1 (centres undefined) 11.2 µM
CCOc1cccc(/C=C/c2ccc3ccccc3n2)c1OC(C)=O 10 µM
COc1ccccc1Nc1c2c(nc3ccc(NC(=O)/C=C/c4cc(OC)c(OC)c(OC)c4)cc13)CCCC2 3.55 µM
Cc1cc2ncn(CCCCOc3ccccc3)c2cc1C 10 µM
